From PubChem BioAssay (EPA / NIEHS)
The source made the active and inactive calls. The calls were made as follows: active = hit-call score of the fitted dose curve at least 0.9, where 1 is the maximum; inactive = score below 0.9.

What was measured:
Conditions in all cases: mRNA level, 48 h; actives raise or lower the signal
[1] = read-out: Potassium channel subfamily K member 1 (KCNK1), KCNK1 (gene 3775); assay: LTEA_HepaRG_KCNK1: Life Technologies and Expression Analysis (LTEA) Assay for Potassium channel subfamily K member 1 (KCNK1) using HepaRG (AID 2283511)
Outline: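 Gain or loss of KCNK1 mRNA is the read-out, quantified by qRT-PCR against three housekeeping genes after 48 h chemical treatment of human HepaRG liver cells. Concentrations ran from 100 uM downward in half-log steps, vehicle 0.5% DMSO.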

[2] = read-out: Keratin 19 (KRT19), KRT19 (gene 3880); assay: LTEA_HepaRG_KRT19: Life Technologies and Expression Analysis (LTEA) Assay for Keratin 19 (KRT19) using HepaRG (AID 2283512)
Outline: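 Readout is qRT-PCR of KRT19 mRNA, normalized to ACTB, GAPDH and POLR2A, from HepaRG cells treated 48 h with eight-point half-log dilutions topping at 100 uM. Activity in either direction is scored relative to 0.5% DMSO vehicle.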

[3] = read-out: JUN Transcription Factor, JUN (gene 3725); assay: LTEA_HepaRG_JUN: Life Technologies and Expression Analysis (LTEA) Assay for JUN Transcription Factor using HepaRG (AID 2283513)
Outline: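 Cells plated 48 h, medium switched to serum-free induction medium, then dosed 48 h (100 uM top, half-log dilutions, 0.5% DMSO). RNA isolated; JUN measured by qRT-PCR against three housekeeping genes; gain or loss fitted relative to DMSO.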

[4] = read-out: Lipase C (LIPC), LIPC (gene 3990); assay: LTEA_HepaRG_LIPC: Life Technologies and Expression Analysis (LTEA) Assay for Lipase C (LIPC) using HepaRG (AID 2283514)
Outline: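 Read-out is LIPC transcript level by TaqMan qRT-PCR, normalized to three housekeeping genes, after 48 h chemical treatment of human HepaRG liver cells. Curves span eight concentrations topping at 100 uM; activity in either direction scored relative to 0.5% DMSO.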

[5] = read-out: Lipoprotein lipase (LPL), LPL (gene 4023); assay: LTEA_HepaRG_LPL: Life Technologies and Expression Analysis (LTEA) Assay for Lipoprotein lipase (LPL) using HepaRG (AID 2283515)
Outline: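 Read-out is LPL transcript level by qRT-PCR, normalized to three housekeeping genes and fitted bidirectionally against the DMSO control. Human HepaRG cells received chemicals for 48 h at up to 100 uM.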

[6] = read-out: MicroRNA 122 (MIR122), gene 406906; assay: LTEA_HepaRG_MIR122: Life Technologies and Expression Analysis (LTEA) Assay for MicroRNA 122 (MIR122) using HepaRG (AID 2283516); also: the transcript read is the microRNA miR-122
Outline: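 HepaRG plated 48 h, switched to serum-free induction medium, then treated in duplicate for 48 h (100 uM top, half-log steps, 0.5% DMSO vehicle). RNA isolated, qRT-PCR performed, concentration-response fitted both directions relative to DMSO.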

[7] = read-out: matrix metalloproteinase-10 (MMP10), MMP10 (gene 4319); assay: LTEA_HepaRG_MMP10: Life Technologies and Expression Analysis (LTEA) Assay for matrix metalloproteinase-10 (MMP10) using HepaRG (AID 2283517)
Outline: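 Gain or loss of MMP10 mRNA is fitted relative to the 0.5% DMSO vehicle. The human hepatic line HepaRG receives a 48-hour serum-free exposure, in duplicate, with a maximum concentration of 100 uM.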

MYC, MYC (gene 4609) = assay: LTEA_HepaRG_MYC: Life Technologies and Expression Analysis (LTEA) Assay for MYC using HepaRG (AID 2283518)
Outline: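 Expression changes were scored by TaqMan qRT-PCR with ACTB, GAPDH and POLR2A normalization. Cultures in serum-free induction medium received duplicate 8-point concentration series, highest 100 uM, for 48 h; DMSO (0.5%) served as baseline.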

[8] = read-out: matrix metalloproteinase-3 (MMP3), MMP3 (gene 4314); assay: LTEA_HepaRG_MMP3: Life Technologies and Expression Analysis (LTEA) Assay for matrix metalloproteinase-3 (MMP3) using HepaRG (AID 2283519)
Outline: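 HepaRG, human; 48 h dosing, 8 conc. (max 100 uM, half-log), duplicate, 0.5% DMSO. Readout: MMP3 transcript by Fluidigm TaqMan qRT-PCR, ACTB/GAPDH/POLR2A-normalised. Gain or loss fitted vs DMSO.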

[9] = read-out: Paternally Expressed 10 (PEG10), PEG10 (gene 23089); assay: LTEA_HepaRG_PEG10: Life Technologies and Expression Analysis (LTEA) Assay for Paternally Expressed 10 (PEG10) using HepaRG (AID 2283520)
Outline: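 HepaRG, 48 h post-plating → serum-free induction medium → 48 h chemical exposure (duplicate, 8-pt, max 100 uM, half-log, 0.5% DMSO) → lysis in RLT → TaqMan qRT-PCR for PEG10, ACTB/GAPDH/POLR2A normalisation.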

[10] = read-out: Nuclear factor NF-kappa-B p105 subunit (Homo sapiens) (UniProt P19838); assay: LTEA_HepaRG_NFKB1: Life Technologies and Expression Analysis (LTEA) Assay for Nuclear Factor Kappa B Subunit 1 (NFKB1) using HepaRG (AID 2283521);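 also: differentiated human HepaRG liver cells in serum-free induction medium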
Outline: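 NFKB1 transcript was measured by TaqMan qRT-PCR on Fluidigm arrays, normalised to three housekeeping genes and fitted in both directions against 0.5% DMSO. HepaRG cells were dosed in duplicate for 48 h in serum-free induction medium, eight half-log steps from 100 uM.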

[11] = read-out: Protein phosphatase 2A (PPP2R4), PTPA (gene 5524); assay: LTEA_HepaRG_PPP2R4: Life Technologies and Expression Analysis (LTEA) Assay for Protein phosphatase 2A (PPP2R4) using HepaRG (AID 2283522)
Outline: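 Readout is PPP2R4 transcript level by microfluidic qRT-PCR after 48 h chemical treatment of human HepaRG liver cells. Concentrations spanned 100 uM downward in half-log steps; gain or loss of signal was fitted relative to DMSO.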

[12] = read-out: Phosphatase and tensin (PTEN), PTEN (gene 5728); assay: LTEA_HepaRG_PTEN: Life Technologies and Expression Analysis (LTEA) Assay for Phosphatase and tensin (PTEN) using HepaRG (AID 2283523)
Outline: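 Read-out is PTEN transcript level by multiplexed TaqMan qRT-PCR after 48 h chemical treatment of human HepaRG cultures in serum-free induction medium. Concentrations spanned 100 uM downward in half-log steps, 0.5% DMSO throughout; activity fitted in both directions against vehicle.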

[13] = read-out: solute carrier (SLC22A1), SLC22A1 (gene 6580); assay: LTEA_HepaRG_SLC22A1: Life Technologies and Expression Analysis (LTEA) Assay for solute carrier (SLC22A1) using HepaRG (AID 2283524);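 as to AC50: differentiated human HepaRG liver cells in serum-free induction medium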
Outline: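 HepaRG (human liver line), 48 h dosing in serum-free induction medium; 8 conc., half-log down from 100 uM, 0.5% DMSO vehicle, duplicates. Endpoint: SLC22A1 mRNA, qRT-PCR, housekeeping-normalized; gain/loss fit vs DMSO.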

[14] = read-out: Pyruvate Dehydrogenase Kinase 4 (PDK4), PDK4 (gene 5166); assay: LTEA_HepaRG_PDK4: Life Technologies and Expression Analysis (LTEA) Assay for Pyruvate Dehydrogenase Kinase 4 (PDK4) using HepaRG (AID 2283525)
Outline: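 In this multiplexed human HepaRG expression assay, cells are treated 48 h with test chemicals across an eight-point range starting at 100 uM. PDK4 mRNA changes, normalized to ACTB/GAPDH/POLR2A, are fitted in both directions relative to vehicle.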

[15] = read-out: Nuclear factor erythroid 2-related factor 2 (Homo sapiens) (UniProt Q16236); assay: LTEA_HepaRG_NFE2L2: Life Technologies and Expression Analysis (LTEA) Assay for Nuclear factor erythroid 2-related factor 2 (NFE2L2) Transcription Factor using HepaRG (AID 2283527)
Outline: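 Transcript level of NFE2L2 is the read-out, measured by microfluidic TaqMan qRT-PCR and normalized to three housekeeping genes. Human HepaRG cultures received test chemical for 48 h at up to 100 uM in half-log steps. Gain or loss of signal is fitted relative to 0.5% DMSO.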

[16] = read-out: succinate dehydrogenase complex iron sulfur subunit B (SDHB), SDHB (gene 6390); assay: LTEA_HepaRG_SDHB: Life Technologies and Expression Analysis (LTEA) Assay for succinate dehydrogenase complex iron sulfur subunit B (SDHB) using HepaRG (AID 2283528)
Outline: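 SDHB transcript level read by TaqMan qRT-PCR, housekeeping-normalised (ACTB, GAPDH, POLR2A), after 48 h chemical treatment of plated HepaRG cells; eight concentrations top 100 uM, half-log steps, 0.5% DMSO, duplicates; fitted both directions against DMSO.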

[17] = read-out: Signal transducer and activator of transcription 3 (Homo sapiens) (UniProt P40763); assay: LTEA_HepaRG_STAT3: Life Technologies and Expression Analysis (LTEA) Assay for Signal transducer and activator of transcription (STAT3) using HepaRG (AID 2283529)
Outline: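 Read-out is STAT3 mRNA level by qRT-PCR, normalized to three housekeeping genes, in human HepaRG liver cells treated for 48 h. Concentrations ran from 100 uM downward in half-log steps; curves were fitted for gain or loss relative to 0.5% DMSO.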

[18] = read-out: solute carrier (SLCO1B1), SLCO1B1 (gene 10599); assay: LTEA_HepaRG_SLCO1B1: Life Technologies and Expression Analysis (LTEA) Assay for solute carrier (SLCO1B1) using HepaRG (AID 2283530)
Outline: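 Human HepaRG cultures treated for 48 h with an eight-concentration half-log series topping at 100 uM; SLCO1B1 measured by qRT-PCR and fitted bidirectionally relative to DMSO.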

[19] = read-out: NAD(P)H dehydrogenase [quinone] 1 (NQO1), NQO1 (gene 1728); assay: LTEA_HepaRG_NQO1: Life Technologies and Expression Analysis (LTEA) Assay for NAD(P)H dehydrogenase [quinone] 1 (NQO1) using HepaRG (AID 2283526)
Outline: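 HepaRG, 48 h post-plating → serum-free induction medium → test chemical 48 h (duplicate, 100 uM top, half-log x8, 0.5% DMSO) → RNA isolation → qRT-PCR, ACTB/GAPDH/POLR2A normalization; bidirectional curve fit vs DMSO baseline.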

Measured: AC50

Chain of Nuclear factor erythroid 2-related factor 2 (Homo sapiens) (Q16236 whole entry, looked up): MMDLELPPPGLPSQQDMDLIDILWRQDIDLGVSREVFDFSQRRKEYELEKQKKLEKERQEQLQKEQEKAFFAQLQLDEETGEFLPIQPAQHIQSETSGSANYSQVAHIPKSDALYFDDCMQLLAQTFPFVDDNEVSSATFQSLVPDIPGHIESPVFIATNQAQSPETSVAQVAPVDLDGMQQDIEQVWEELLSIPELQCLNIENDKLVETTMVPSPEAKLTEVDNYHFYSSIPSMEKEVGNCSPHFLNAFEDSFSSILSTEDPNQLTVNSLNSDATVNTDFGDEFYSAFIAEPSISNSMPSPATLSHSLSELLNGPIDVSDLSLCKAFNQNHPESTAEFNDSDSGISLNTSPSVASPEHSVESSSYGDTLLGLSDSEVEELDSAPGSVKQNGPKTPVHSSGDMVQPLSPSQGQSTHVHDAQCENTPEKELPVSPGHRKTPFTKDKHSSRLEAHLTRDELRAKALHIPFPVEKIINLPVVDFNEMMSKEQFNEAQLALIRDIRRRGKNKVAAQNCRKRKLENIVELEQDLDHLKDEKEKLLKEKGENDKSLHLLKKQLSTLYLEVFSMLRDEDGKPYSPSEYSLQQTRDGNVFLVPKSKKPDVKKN
Chain of Signal transducer and activator of transcription 3 (Homo sapiens) (P40763 whole entry, looked up): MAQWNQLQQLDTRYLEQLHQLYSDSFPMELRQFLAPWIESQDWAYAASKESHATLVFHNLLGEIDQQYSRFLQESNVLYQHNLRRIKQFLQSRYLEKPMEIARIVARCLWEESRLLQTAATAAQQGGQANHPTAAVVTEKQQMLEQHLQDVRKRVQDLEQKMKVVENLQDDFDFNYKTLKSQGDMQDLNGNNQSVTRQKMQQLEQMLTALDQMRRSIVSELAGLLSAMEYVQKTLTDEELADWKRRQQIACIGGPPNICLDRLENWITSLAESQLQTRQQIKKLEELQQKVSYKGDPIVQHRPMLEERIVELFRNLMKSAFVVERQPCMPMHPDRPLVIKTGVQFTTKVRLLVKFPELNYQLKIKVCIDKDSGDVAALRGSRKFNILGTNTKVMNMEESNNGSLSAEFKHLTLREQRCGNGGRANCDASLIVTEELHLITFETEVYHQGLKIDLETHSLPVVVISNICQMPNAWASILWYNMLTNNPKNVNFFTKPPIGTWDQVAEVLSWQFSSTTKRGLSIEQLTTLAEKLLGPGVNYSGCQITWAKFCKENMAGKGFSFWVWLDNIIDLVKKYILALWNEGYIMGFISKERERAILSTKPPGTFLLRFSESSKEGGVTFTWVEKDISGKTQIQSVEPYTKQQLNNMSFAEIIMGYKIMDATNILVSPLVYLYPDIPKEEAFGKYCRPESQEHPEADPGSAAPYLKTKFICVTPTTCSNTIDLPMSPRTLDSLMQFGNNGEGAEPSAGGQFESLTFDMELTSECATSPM
Chain of Nuclear factor NF-kappa-B p105 subunit (Homo sapiens) (P19838 whole entry, looked up): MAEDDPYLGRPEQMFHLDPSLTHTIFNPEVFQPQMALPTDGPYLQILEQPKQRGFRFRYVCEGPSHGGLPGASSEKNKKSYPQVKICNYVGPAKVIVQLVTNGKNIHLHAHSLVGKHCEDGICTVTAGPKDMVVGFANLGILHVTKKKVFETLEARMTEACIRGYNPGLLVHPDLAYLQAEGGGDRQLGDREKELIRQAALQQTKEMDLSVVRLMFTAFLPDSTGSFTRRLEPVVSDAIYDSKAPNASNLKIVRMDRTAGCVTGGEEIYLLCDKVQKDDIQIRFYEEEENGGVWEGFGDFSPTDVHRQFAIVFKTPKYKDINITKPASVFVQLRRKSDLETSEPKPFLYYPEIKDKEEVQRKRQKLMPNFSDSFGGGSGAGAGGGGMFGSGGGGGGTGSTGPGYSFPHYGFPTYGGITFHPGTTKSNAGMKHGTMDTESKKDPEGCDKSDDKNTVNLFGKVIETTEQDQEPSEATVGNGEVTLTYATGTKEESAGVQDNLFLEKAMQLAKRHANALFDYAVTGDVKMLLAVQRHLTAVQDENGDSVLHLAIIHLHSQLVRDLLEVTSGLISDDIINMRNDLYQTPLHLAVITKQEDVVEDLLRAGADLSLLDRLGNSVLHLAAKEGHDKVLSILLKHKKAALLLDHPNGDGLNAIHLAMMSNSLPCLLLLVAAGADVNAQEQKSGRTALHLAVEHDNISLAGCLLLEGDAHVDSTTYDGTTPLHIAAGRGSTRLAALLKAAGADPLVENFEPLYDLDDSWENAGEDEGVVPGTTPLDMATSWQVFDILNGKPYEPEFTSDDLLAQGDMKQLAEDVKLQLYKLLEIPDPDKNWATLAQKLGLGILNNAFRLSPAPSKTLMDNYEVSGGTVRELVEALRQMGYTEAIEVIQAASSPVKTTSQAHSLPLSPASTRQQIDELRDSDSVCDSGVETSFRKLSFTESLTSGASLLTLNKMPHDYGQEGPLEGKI

COc1ccc(-c2ccccc2)cc1NNC(=O)OC(C)C
not listed: [19]
inactive: all other assays above

COP(=S)(OC)Oc1ccc([N+](=O)[O-])c(C)c1
not listed: [10]
inactive: all other assays above

CCCN(CC)CC1COC2(CCC(C(C)(C)C)CC2)O1 (stereo not given)
not listed: [3]
inactive: all other assays above

CN/C(=N\[N+](=O)[O-])NCc1cnc(Cl)s1
active: [1] 50 µM | [2] 17.8 µM | [14] 36.6 µM
not listed: [10] | [19]
inactive: all other assays above

CC1(C)C(C=C(Cl)Cl)C1C(=O)OC(C#N)c1cccc(Oc2ccccc2)c1 (stereo not given)
active: [9] 50 µM | [14] 50 µM
inactive: all other assays above

CCN(CC)c1nc(C)cc(OP(=S)(OC)OC)n1
not listed: [19]
inactive: all other assays above

CCOc1nc(F)cc2nc(S(=O)(=O)Nc3c(Cl)cccc3Cl)nn12
active: [2] 9.92 µM | [8] 50 µM | [13] 50 µM
not listed: [19]
inactive: all other assays above

N#CN=C1SCCN1Cc1ccc(Cl)nc1
not listed: [3]
inactive: all other assays above

N#Cc1c(Cl)cccc1Cl
not listed: [19]
inactive: all other assays above

O=C1C2CC=CCC2C(=O)N1SC(Cl)(Cl)Cl (stereo not given)
active: [4] 49.2 µM | [5] 73.5 µM | [7] 49.2 µM
not listed: [3] | [19]
inactive: all other assays above

CCNC(=O)NC(=O)C(C#N)=NOC
active: [4] 50 µM | [9] 50 µM | [13] 74.2 µM
not listed: [3] | [10] | [19]
inactive: all other assays above

CCNP(=S)(OC)O/C(C)=C/C(=O)OC(C)C (stereo not given)
active: [2] 50 µM | [5] 50 µM | [8] 50 µM | [15] 9.92 µM
not listed: [3] | [19]
inactive: all other assays above

COC(=O)N(C(=O)N1CO[C@@]2(C(=O)OC)Cc3cc(Cl)ccc3C2=N1)c1ccc(OC(F)(F)F)cc1
active: [2] 16.9 µM | [4] 40 µM | [5] 2.97 µM | [6] 40 µM | [9] 20.5 µM | [13] 47.9 µM | [14] 40 µM | [15] 10 µM | [18] 59 µM
inactive: [1] | [7] | MYC, MYC (gene 4609) | [8] | [11] | [12] | [19] | [16] | [17]

CCCCC(O)(Cn1cncn1)c1ccc(Cl)cc1Cl (stereo not given)
inactive: [2] | [10] | [11] | [12] | [16]
active: [1] 41.3 µM | [4] 75.2 µM | [5] 50 µM | [6] 77 µM | [7] 67.4 µM | MYC, MYC (gene 4609) 74.7 µM | [8] 92.3 µM | [9] 50 µM | [13] 73.6 µM | [14] 78.8 µM | [15] 50 µM | [17] 85.9 µM | [18] 76.6 µM
